What was measured:
Experiment in all cases: PBM binding z-score (relative to random genomic background probes); higher = stronger binding; sequences stand for … in GC…GCGATTGACAGCGTAGAATGAAGG
[1] = system: PPARg:RXRa IVT, anti-PPARg (NR concentration 270 nM, RXRa partner concentration 90 nM)
Procedure, shortened: (§1)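 Regression normalization was applied to scanned fluorescence from custom Agilent 4×180K protein-binding microarrays. Before scanning, arrays were incubated 1 h with ligand-free nuclear receptor dimers, and binding was detected with antibodies against each partner (one per run). Binding z-scores use the random background probes as reference.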

[2] = system: PPARg DBDmut:RXRa IVT, anti-PPARg (DBD mutation: PPARg1 K132A/R137A, NR concentration 270 nM, RXRa partner concentration 90 nM)
Procedure, shortened: as §1

[3] = system: PPARg DBDmut IVT, anti-PPARg (DBD mutation: PPARg1 K132A/R137A, NR concentration 270 nM)
Procedure, shortened: as §1

[4] = system: PPARg homodimer (NR concentration 180 nM)
Procedure, shortened: as §1

[5] = system: PXR:RXRa (NR concentration 270 nM, RXRa partner concentration 90 nM)
Procedure, shortened: as §1

[6] = system: PXR homodimer (NR concentration 270 nM)
Procedure, shortened: as §1

[7] = system: RARa:RXR (NR concentration 270 nM, RXRa partner concentration 90 nM)
Procedure, shortened: as §1

[8] = system: RARa homodimer (NR concentration 270 nM)
Procedure, shortened: as §1

[9] = system: RARb:RXRa (NR concentration 270 nM, RXRa partner concentration 90 nM)
Procedure, shortened: as §1

[10] = system: RARb homodimer (NR concentration 270 nM)
Procedure, shortened: as §1

[11] = system: RARg homodimer (NR concentration 270 nM)
Procedure, shortened: as §1

[12] = system: RXRa DBDmut IVT, anti-RXR (DBD mutation: RXRa K156A/R161A, NR concentration 90 nM)
Procedure, shortened: as §1

[13] = system: RXRa homodimer (NR concentration 180 nM)
Procedure, shortened: as §1

[14] = system: THRa:RXRa (NR concentration 90 nM, RXRa partner concentration 90 nM)
Procedure, shortened: as §1

[15] = system: THRa homodimer (NR concentration 90 nM)
Procedure, shortened: as §1

[16] = system: VDR homodimer (NR concentration 270 nM)
Procedure, shortened: as §1

[17] = system: RARg:RXRa (NR concentration 270 nM, RXRa partner concentration 90 nM)
Procedure, shortened: as §1

Row | Sequence | PBM binding z-score [1] | PBM binding z-score [2] | PBM binding z-score [3] | PBM binding z-score [4] | PBM binding z-score [5] | PBM binding z-score [6] | PBM binding z-score [7] | PBM binding z-score [8] | PBM binding z-score [9] | PBM binding z-score [10] | PBM binding z-score [11] | PBM binding z-score [12] | PBM binding z-score [13] | PBM binding z-score [14] | PBM binding z-score [15] | PBM binding z-score [16] | PBM binding z-score [17]
1 | CGTCCAAGGTCATAGGGGGTCAGTGAAGACAGAT | 5.56 | 5.09 | 6.03 | 6.75 | 6.98 | 6.58 | 7.02 | 4.01 | 5.56 | 5.51 | 7.83 | 4.45 | 7.31 | 5.24 | 4.24 | 4.75 | –
2 | AGCGAAAGGTCGAGGTGAGTATAGAGAAAGGGAA | 2.26 | 0.0948 | 0.386 | 1.75 | 2.52 | 0.259 | 3.19 | 0.743 | 4.03 | 2.64 | 4.24 | 0.946 | 4.46 | 2.89 | 0.747 | 0.467 | 4.32
3 | CGTCCAAGGTCAAAGGTCAATGAAGAGATGACGG | 6.01 | 0.925 | 0.0116 | 3.92 | 7.05 | 1.95 | 8.9 | 1.95 | 6.08 | 5.56 | 8.5 | 3.93 | – | – | 2.5 | 3.6 | –
4 | ATCGAAAGGTCGAAGGTGAGCATACCCACCCGAA | 2.39 | 0.377 | 0.499 | 1.46 | 3.16 | 0.092 | 4.44 | 0.708 | 3.86 | 3.01 | 3.86 | 0.654 | 5.22 | 2.36 | 0.23 | 0.602 | 4.35
5 | GGAACGAGGTCAAAGTTGATAGCATCTGTCGACG | 6.45 | 0.31 | 1.24 | 2.56 | 5.91 | 2.54 | 6.93 | 0.429 | 5.18 | 4.02 | 6.56 | 4.67 | – | 4.12 | 2.61 | 4.79 | 6.64
6 | ATATGTAGGTTACCTGGGGTCATTCAGACTAGGC | 7.26 | 2.71 | 1.81 | 2.87 | 6.79 | 4.76 | 5.89 | 0.968 | 3.18 | 4.13 | 3.44 | 1.99 | 5.78 | – | 3.39 | 5.34 | 4.46
7 | CCTTACGGGTCACTCCAGGTCATAGCATCGGAGT | 4.39 | -0.278 | -0.144 | 2.14 | 6.17 | 1.15 | 4.49 | 0.835 | 4.25 | 4.42 | 5.41 | 1.08 | 5.06 | – | 3.03 | 2.49 | 5.28
8 | ATATGTAGGTTAGCTGAGGTCATTCAGACTAGGC | 6.48 | 2.26 | 1.4 | 3.04 | 6.68 | 6.09 | 4.95 | 1.7 | 3.34 | 4.04 | 3.72 | 1.9 | 4.53 | 5.33 | 4.38 | 5.55 | 3.95
9 | CGTCAAAGTTCAAGGTCACGTAACAGAAAGCAGC | 4.54 | 0.668 | 0.649 | 4.73 | 6.25 | 4.18 | 5.79 | 3.09 | – | 5.56 | 8.05 | 4.52 | 7.07 | 4.54 | 4.62 | 5.21 | 7.15
10 | AATACAGGGTCACGAGGCCAGAGTAGGTACGAAT | 5.74 | 2.21 | 2.16 | 3.03 | 4.43 | 0.257 | 5.27 | 1.39 | 5.07 | 4.14 | 5.99 | 2.95 | 7.67 | 4.06 | 2.21 | 3.31 | 6.44
11 | AGAATGAGGTTACCAAAGGTCAGGGAAACGCTTG | 4.54 | 1.08 | 0.912 | 4.43 | 6.1 | 1.49 | 6.53 | 1.28 | 4.91 | 5.13 | 5.66 | 1.72 | 7.02 | – | 2.11 | 1.92 | 6.29
12 | AGAATGAGGTCACCAAAGATCAGGGAAACGCTTG | 7.35 | 1.62 | 0.808 | 3.69 | 5.47 | 1.12 | 5.82 | 1.69 | 5.43 | 4.08 | 7.16 | 4.12 | 7.51 | 4.63 | 3.75 | 3.69 | 6.82

Reference: the supplement of paper PMC6555819
